In the library only some 3.2% were active in any assay of this set; here they are far more common.
ERa coact inh: ERα–SRC-1 coactivator interaction inhibitors, primary screen, biochemical, TR-FRET, ERα LBD, estradiol-bound; Estrogen receptor (Homo sapiens), P03372; TR-FRET ER-alpha LBD / SRC-1 peptide; inhibition, % at 25.6 µM; 1.7% of 86,000 active; AID 629, 2007; in the data active means inhibition above about 50%
FAK inh: FAK kinase inhibitors, primary screen, biochemical; AID 727, 2007; 0.84% of 97,000 active; biochemical FAK kinase activity assay; inhibition, %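 (tested at 7 µM)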; in the data active means inhibition above about 19%
ERb SRC1 inh: inhibitors of ERβ-SRC1 coactivator interaction, primary screen, biochemical, TR-FRET, ERβ LBD, SRC-1 peptide | Estrogen receptor beta (Homo sapiens), Q92731 | TR-FRET ER-beta LBD / SRC1-Cy5 peptide binding; receptor agonist-loaded with 1 µM estradiol | inhibition, % at 25.6 µM | 1.3% of 86,000 active | AID 633, 2007;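 active means compounds whose percent inhibition of the receptor-coactivator binding signal exceeds about 50% in the single-dose screen, limit read from the data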
Target sequence (Q92731 whole entry, looked up, the tested form may be a part): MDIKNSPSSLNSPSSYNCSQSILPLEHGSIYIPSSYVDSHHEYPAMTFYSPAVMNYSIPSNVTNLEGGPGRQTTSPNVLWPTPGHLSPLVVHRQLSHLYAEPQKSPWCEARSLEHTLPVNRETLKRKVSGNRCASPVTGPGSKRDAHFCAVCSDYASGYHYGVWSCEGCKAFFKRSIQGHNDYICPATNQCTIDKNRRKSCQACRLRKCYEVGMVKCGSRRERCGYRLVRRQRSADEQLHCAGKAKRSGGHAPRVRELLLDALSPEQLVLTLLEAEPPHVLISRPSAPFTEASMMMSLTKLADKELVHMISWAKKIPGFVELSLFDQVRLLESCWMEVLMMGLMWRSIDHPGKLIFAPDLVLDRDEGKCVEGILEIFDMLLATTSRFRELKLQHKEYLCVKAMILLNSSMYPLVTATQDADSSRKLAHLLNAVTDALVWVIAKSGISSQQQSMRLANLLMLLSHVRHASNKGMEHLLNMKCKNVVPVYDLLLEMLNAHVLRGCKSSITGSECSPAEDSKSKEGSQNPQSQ
ERa coact pot: enhancers of ERα–SRC-1 coactivator binding, primary screen, biochemical, TR-FRET, ERα LBD, low estradiol | coactivator binding (% of control), % at 25.6 µM | AID 639, 2007 | Estrogen receptor (Homo sapiens), P03372 | 1.3% of 86,000 active | TR-FRET ERalpha-LBD/SRC-Cy5 coactivator binding, 2 h; 100 = basal binding, no effect; in the data active means activity above about 200%;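 further: binding measured in presence of low estradiol as agonist stimulus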
A number is an active result; n = inactive; x = no result given; [ ] = dose if it differs, or a comment.

SMILES	ERa coact inh	FAK inh	ERb SRC1 inh	ERa coact pot
c1ccc(OCc2nn3c(-c4n[nH]c5c4CCC5)nnc3s2)cc1	67[fluorescence artefact?]	x	61[fluorescence artefact?]	n
CCN(CCO)C(=O)C12CCC(C)(C(=O)C1)C2(C)C (configuration not stated)	n	n	n	n
CCOc1ccc(-c2nn3c(-c4ccccc4)nnc3s2)cc1	n	n	n	n
CN(C)S(=O)(=O)N1CCN(CC(O)COc2ccc3cc(Br)ccc3c2)CC1 (configuration not stated)	n	n	n	n
C=C(C)C1CC=C(C)/C(=N/NC(=O)CNc2ccc(OCC)cc2)C1 (configuration not stated)	x	n	x	x
Cc1ccc2nc(-c3cccc(NC(=O)c4ccc5c(c4)OCCO5)c3)oc2c1	68[fluorescence artefact?]	n	n	n
O=C1c2ccccc2-c2onc3ccc(NCc4ccco4)c1c23	n	x	n	n
CCC(=O)Nc1cccc(NC(=O)CSc2nnc(C3CC3)n2C)c1	n	n	n	204
O=C(Cn1nnc(-c2ccccc2NC(=O)c2ccco2)n1)NC1CCCCC1	n	n	n	288[fluorescence artefact?]
Nc1nc2ccc(O)cc2s1	n	n	n	n
Cc1noc(C)c1COC(=O)c1ccc(-c2nc3ccccc3s2)s1	61[fluorescence artefact?]	n	n	n
CCOC(=O)c1c(C)[nH]c(C)c1C(=O)COc1ccc(NC(=O)c2ccco2)cc1	n	n	54[fluorescence artefact?]	n
CCSC(SCC)[C@H](O)[C@@H](O)[C@H](O)[C@H](O)CO	n	x	n	775[fluorescence artefact?]
O=C(NCC(=O)N(c1cccnc1)C(C(=O)NCc1ccco1)c1ccccc1)c1ccco1 (configuration not stated)	n	n	n	n
COc1cc(-c2nn3c(-c4ccccc4)nnc3s2)cc(OC)c1OC	n	n	n	n
CCn1c(SCC(=O)Nc2ccc(C(=O)OC)cc2)nnc1-c1cccs1	n	n	n	304[fluorescence artefact?]
CC1(C)CC(=O)C2(CC3=C(CC(C)(C)CC3=O)O2)C(=O)C1	n	n	n	n
O=S(=O)(c1ccc2nc(-c3ccco3)c(-c3ccco3)nc2c1)N1CCOCC1	x	n	x	x
CC1CC(C)CN(S(=O)(=O)c2ccc(C(=O)Nc3sccc3C(N)=O)cc2)C1 (configuration not stated)	n	n	n	253[fluorescence artefact?]
CCC(Sc1nc2ccccc2c2nc3ccccc3n12)C(=O)NCc1ccco1 (configuration not stated)	77[fluorescence artefact?]	n	61[fluorescence artefact?]	247[fluorescence artefact?]
CCNc1nc(CC)nc2c1oc1ccccc12	n	n	n	n
CCOc1ccc(N2CCn3c2nc2c3c(=O)n(CCc3ccccc3)c(=O)n2C)cc1	n	x	n	n
Cc1cc(NC(=O)CSc2nc(-c3cccnc3)ccc2C#N)no1	n	n	n	n
Cc1ccc(-c2cc3c(nn2)-c2ccccc2C3=O)cc1	63[fluorescence artefact?]	x	n	n
Cc1nn(-c2ccc(F)cc2)c2nc(N)c(C#N)c(-c3cccs3)c12	n	n	n	243[fluorescence artefact?]
SMILES	ERa coact inh	FAK inh	ERb SRC1 inh	ERa coact pot
COc1cc(-c2c(C#N)c(N)nc3c2c(C)nn3-c2ccc(C)c(C)c2)cc(OC)c1OC	n	x	54[fluorescence artefact?]	459[fluorescence artefact?]
COc1ccc(C2Nc3ccccc3C(=O)N2O)cc1OC (configuration not stated)	n	n	n	n
N#Cc1ccc(-c2ccc3c(c2)OCO3)nc1SCC(=O)OCc1ccccc1	n	n	n	246[fluorescence artefact?]
CC(C)Sc1nc(-c2cccs2)nc2c1c(=O)n(C)c(=O)n2C	n	x	n	n
CC1=C(C(=O)Nc2cc(C)ccc2C)C(c2cccs2)NC(=S)N1 (configuration not stated)	x	n	x	x
CCOC(=O)c1cnc2cc(-c3ccc(C)cc3)nn2c1-c1ccccc1	n	n	n	247[fluorescence artefact?]
Cn1ccnc1SCC(=O)Nc1ccc2nc(SCC(=O)NC3CC3)sc2c1	53	n	n	n
O=C(CC(Sc1ccccc1)c1cccs1)c1ccco1 (configuration not stated)	n	n	n	n
CCn1ncc(/C=N\NC(=O)c2cc(-c3ccc(C)cc3C)nc3ccccc23)c1C	x	n	x	x
Cc1ccc2oc(-c3cccc(NC(=O)c4cc(-n5cnnc5)ccc4Cl)c3)nc2c1	n	n	n	245
CCOC(=O)C1(C)NC(c2ccc(OC)cc2OC)C2C(=O)N(c3cccc(OC)c3)C(=O)C21 (configuration not stated)	n	n	n	n
CCN1CCN(Cc2ccc(NC(=O)Nc3ccccc3Cl)cc2)CC1	n	x	n	261
O=C(Cn1nnc(-c2ccccc2NC(=O)c2ccccc2F)n1)NCc1ccco1	n	n	n	n
CC(C)C1Cc2c(sc3[nH]c(=S)n(Cc4ccccc4)c(=O)c23)CO1 (configuration not stated)	n	n	n	n
Cc1nc(C)c(C(=O)Nc2nc3c(C)cccc3s2)o1	92[fluorescence artefact?]	n	91[fluorescence artefact?]	n
CC1CCCCC12NC(=O)N(CC(=O)c1ccc[nH]1)C2=O (configuration not stated)	n	n	n	n
O=Cc1c(-[n+]2ccccc2)nc([O-])n1-c1ccccc1	x	n	x	x
COc1cc(-c2noc(-c3cccc(Cl)c3)n2)cc(OC)c1OC	n	n	n	233
O=C(c1ccco1)N1CCN(C(=O)c2cc(-c3ccccn3)nc3ccc(Cl)cc23)CC1	64[fluorescence artefact?]	n	54[fluorescence artefact?]	n
CCSc1nnc(NC(=O)COc2ccccc2)s1	n	n	n	n
N#C/C(=C(/O)CSc1nnc(Cc2cccs2)n1C1CCCCC1)c1nc2ccccc2[nH]1	77[fluorescence artefact?]	x	n	n
COc1ccc(C2c3c(oc4ccc(C)cc4c3=O)C(=O)N2c2cc(C)ccn2)cc1OC (configuration not stated)	n	n	n	n
CCCCSc1nc2c(cnn2-c2ccc(Cl)cc2)c(=O)[nH]1	n	n	n	n
Cc1cccc(NC(=O)Cn2nnc(-c3ccc(CN4CCCC4)cc3)n2)c1C	n	n	n	204[fluorescence artefact?]
Cc1ccc2c(c1)N(CC(=O)NC1CCCc3ccccc31)C(=O)CO2 (configuration not stated)	67	n	n	n
SMILES	ERa coact inh	FAK inh	ERb SRC1 inh	ERa coact pot
CC(C)CCNC(=O)COc1ccc2c3c(c(=O)oc2c1)CCC3	n	n	n	352
COc1ccc(NC(=O)Cn2nnc(-c3ccccc3NC(=O)C3CC3)n2)cc1	n	x	n	n
COCc1cc(=O)n2[nH]c(-c3ccsc3-n3c(C)ccc3C)cc2n1	n	n	n	n
COc1ccc(C(N)CCc2ccc(C)o2)cc1 (configuration not stated)	95.1[fluorescence artefact?]	n	74.1	n
Cc1ccccc1C(O)c1ccccn1 (configuration not stated)	x	n	x	x
c1ccc2c(c1)nnn2Cc1nnc2sc(-c3ccc4c(c3)OCCO4)nn12	n	n	n	n
CCCSc1nc2c(cnn2-c2ccccc2)c(=O)[nH]1	n	x	n	201
O=C(Nc1ccccc1C(=O)NC1CCCCC1)c1ccco1	n	n	n	n
O=C(CN1CCN(Cc2ccc(Cl)cc2)C1=O)NCCCN1CCN(c2ccc(F)cc2)CC1	n	n	n	277[fluorescence artefact?]
COc1ccccc1NC(=O)c1ccc(Br)o1	n	n	n	n

From PubChem
